# Data published in PubChem BioAssay AID720507 (National Center for Advancing Translational Sciences (NCATS), 2013).
# About 140 (6.1%) of roughly 2,300 compounds were called active. Not shown: some 18% with an inconclusive outcome. These entries were drawn from the full list. Unmarked numbers belong to inactive results. Calls come from the whole dose curve; as a rule, active = well fitted activation curve with a large enough effect; inconclusive = small, poorly fitted or top-dose-only effect; inactive = flat fitted curve, though single readings scatter.
# Target: D(2) dopamine receptor (Homo sapiens) (UniProt P14416)
# Assay: qHTS of D3 Dopamine Receptor Agonist: D2 Dopamine Receptor B-arrestin Agonist Counterscreen; note: nearly all actives have a fitted effect of over 70% in size; for activation: % of control where 0% means no effect
# Conditions: DiscoveRx PathHunter D2 beta-arrestin, luminescence, 90 min; series mostly up to 76.9 µM; activation: at the top concentration
# Source text: D3 DARs represent a very important target for the treatment of several neuropsychiatric disorders. Indeed, one of the most promising therapeutic applications for the D3 DAR is in the area of addiction and related disorders. […] These findings have been observed with a number of addictive substances including cocaine, amphetamine, nicotine, and alcohol. […] Increased D3 DAR activity can thus lead to neuroprotective and neurorestorative actions in the CNS. […] This assay is used to profile the activity of the identified D3 dopamine receptor agonist against the D2 dopamine receptor. Greater than 10% of the maximum dopamine agonist response is desired for this assay. NIH Molecular Libraries Probe Production Centers Network [MLPCN] NIH Chemical Genomics Center [NCGC] MLPCN Grant: NS064831 Assay Submitter (PI): David Sibley
# DiscoveRx D2 cells were thawed from frozen stock and seeded at 2,100 cells/ 3 uL/well media (DiscoveRx Plating Reagent 2) with MultiDrop Combi dispenser (Thermo Scientific, Logan, UT) onto white tissue culture treated 1536-well Aurora plates (Brooks Automation, Chelmsford, MA) and allowed to attach overnight at 37 deg C, 5% CO2. Next, 23 nL/well of compound solutions in DMSO were added with a pintool transfer (Kalypsis, San Diego, CA). […] The rest of the plate was dispensed with buffer only, 1 uL/well as well. The cells were stimulated by compounds or dopamine control for 90 minutes at 37 deg C, 5% CO2, after which 1.5 ul/well of DiscoveRx detection reagent was added with BioRAPTR FRD dispenser. The detection reagent was prepared by mixing of Galacton Star Substrate, Emerald II solution and PathHunter buffer (supplied by the assay kit) together at 1:5:19 proportion accordingly just prior to dispensing. The plates were incubated at ambient temperature for 1 hour and then the luminescent signal was read on ViewLux plate reader (PerkinElmer, Waltham, MA).
# Potency is the fitted concentration of half-maximal effect.
# Sequence of D(2) dopamine receptor (Homo sapiens) (P14416 whole entry, looked up): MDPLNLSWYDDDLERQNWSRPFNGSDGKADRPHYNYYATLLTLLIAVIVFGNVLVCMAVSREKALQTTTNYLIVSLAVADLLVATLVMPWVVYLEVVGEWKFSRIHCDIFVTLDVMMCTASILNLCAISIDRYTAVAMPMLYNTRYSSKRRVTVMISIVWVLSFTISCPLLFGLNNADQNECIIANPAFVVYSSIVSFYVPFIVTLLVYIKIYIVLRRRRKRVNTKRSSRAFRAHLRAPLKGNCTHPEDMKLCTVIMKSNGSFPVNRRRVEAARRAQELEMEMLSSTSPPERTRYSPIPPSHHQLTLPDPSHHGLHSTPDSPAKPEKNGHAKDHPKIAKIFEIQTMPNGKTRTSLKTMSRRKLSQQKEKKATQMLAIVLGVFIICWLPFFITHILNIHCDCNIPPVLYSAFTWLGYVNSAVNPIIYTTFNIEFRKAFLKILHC
Structure (SMILES),activation [%],Potency
CC[C@H](C)C(=O)N[C@H]1CCCN1C(=O)/C=C/c1ccccc1,-0.497,–
COc1ccc(C2NC(=O)C(=O)/C2=C(\O)c2ccc(Cl)cc2)cc1OC (stereo not drawn),-3.12,–
CC(OC(=O)/C=C/c1ccccc1)C(=O)NC1CCCCC1C (stereo not drawn),2.72,–
COc1cc(OC)c(-n2cc(-c3ccc(Cl)cc3)[nH]c2=O)cc1Cl,-7.23,–
CS/C(=C\C(=O)c1ccco1)Nc1ccccc1Cl,6.85,–
COc1ccc(CC(NC(C)=O)C(=O)N2CCN(C(=O)Nc3cccc(Cl)c3)CC2)cc1OC (stereo not drawn),-3.65,–
CCn1c(=O)n(CC)c2cc(N3CCCC3)c(NC(=O)c3ccccc3Br)cc21,2.89,–
OCC[C@H]1C[C@H](O)[C@@H](O)[C@]2(Cc3ccccc3CO2)O1,-1.68,–
O=C(CCN1CCN(C/C=C/c2ccccc2)CC1)Nc1ccccc1Cl,18.6,–
O=C(c1c(F)cccc1F)N1CCN(S(=O)(=O)c2ccc3c(c2)OCCO3)CC1,2.32,–
O=C(CN1CCN(c2ncccn2)CC1)Nc1ccccc1C(F)(F)F,17.1,–
O=C(CSC1CC(=O)N(CCc2ccccc2)C1=O)Nc1ccc(Cl)cc1 (stereo not drawn),5.18,–
COC(c1ccccc1)c1nnc(CCC(=O)N2CCN(CCOc3ccccc3)CC2)o1 (stereo not drawn),13.2,–
CCCN(CC(=O)Nc1ccccc1C)C(=O)c1ccc2[nH]c3c(c2c1)CC(C)CC3 (stereo not drawn),2.25,–
CC(=O)OC(C)C[N+](C)(C)C (stereo not drawn),-1.97,–
COc1ccc(S(=O)(=O)N2CCSCC2)cc1,-3.27,–
Cc1cccc(OCC(=O)NCC(=O)N/N=C/c2ccc(N(C)C)cc2)c1,-2.06,–
Cc1c(CN2CC[C@@H](N3CCN(c4ccccn4)CC3)[C@H](O)C2)[nH]c2ccc(F)cc12,–,28.2 µM (active)
CC(C)(C)C(=O)OCc1nc(-c2ccc(O)c(O)c2)cs1,–,28.2 µM (active)
OC(COc1ccc2c(c1)CCC2)CN1CCN(c2cccc(Cl)c2)CC1 (stereo not drawn),27.5,–
CC(=O)Nc1ccc(OCC(O)CN2CCN(c3ccccc3Cl)CC2)cc1 (stereo not drawn),18.5,–
COc1ccc([C@H]2CC(=O)C=C(c3ccc(CO)cc3)C2)cc1,1.16,–
NS(=O)(=O)c1ccc(CCNS(=O)(=O)c2cccc3cccnc23)cc1,-1.71,–
CCn1cc(C(=O)N2CCN(Cc3ccc4c(c3)OCO4)CC2)c2cc(OC)c(OC)cc2c1=O,18.8,–

Structure (SMILES),activation [%],Potency
Nc1nonc1-n1nnc(C(=O)N/N=C/c2ccc(Cl)cc2)c1-c1ccc2c(c1)OCO2,13.9,–
O=C1C=C(c2cccc(Br)c2)C[C@@H](c2ccc(F)cc2)C1,-3.31,–
OCC1(Cc2ccccc2)CCN(Cc2cc3ccccc3o2)CC1,–,25.1 µM (active)
Cc1cc(C)n2nc(C(=O)N3CCN(Cc4ccc5c(c4)OCO5)CC3)nc2n1,10.6,–
COc1ccc([C@H]2CC(=O)C=C(c3ccc(OC(F)(F)F)cc3)C2)cc1OC,20.6,–
O=C1c2ccccc2S(=O)(=O)N1CC(O)Cn1c2ccccc2c2ccccc21 (stereo not drawn),6.97,–
Cc1cccc(C)c1NC(=O)CNC(=O)c1ccc2c(c1)OCCO2,-1.89,–
CN1CCC(CN)(N2CCN(c3ccccc3)CC2)CC1,11.1,–
Cc1ccc(S(=O)(=O)N2CC(O)C[C@H]2C(=O)OCC(=O)Nc2ccc(N3CCOCC3)cc2)cc1C (stereo partly drawn),-1.51,–
O=C(NC(=O)c1ccccc1)Nc1ccccc1O,3.31,–
CN(C)CCOC(=O)C(c1ccccc1)C1(O)CCCC1 (stereo not drawn),-3.98,–
CCCCC(=O)NNC(=S)NC(=O)C(c1ccccc1)c1ccccc1,-7.08,–
OC(COCc1ccco1)CN1CCN(c2ccccc2)CC1 (stereo not drawn),18.6,–
O=C(Nc1ccc(F)cc1F)N1CCCN(CCOc2ccccc2)CC1,3.92,–
O=C(c1ccccc1)c1ccc(OCC(O)CN2CCCC2)cc1 (stereo not drawn),-1.06,–
O=C(CC1NCCc2ccccc21)Nc1cccc(Cl)c1 (stereo not drawn),-6.22,–
CC(C)CCN1CCN(Cc2cn[nH]c2C2CCCCC2)CC1CCO (stereo not drawn),3.55,–
Cc1c(CC(=O)N2CCN(C(=O)C3COc4ccccc4O3)CC2)c(=O)oc2c(O)c(O)ccc12 (stereo not drawn),–,31.6 µM (active)
Cc1cnc(C(=O)N2CCCC(N3CCN(c4ccccc4F)CC3)C2)cn1 (stereo not drawn),21.8,–
O=C(CCn1c(=O)[nH]c2ccccc2c1=O)NCCCN1CCN(c2cccc(Cl)c2)CC1,12.8,–
O=C(NC1CCCCC1)c1ccc2c(=O)n(CC3CCCO3)c(=O)[nH]c2c1 (stereo not drawn),10.1,–
COc1ccc(N2CCN(Cc3cc(=O)oc4ccc5ccccc5c34)CC2)cc1,3.24,–
NS(=O)(=O)c1ccc(CCNC(=O)NC2CCCCC2)cc1,-4.01,–
O=C(CCN1CCN(c2ccccc2)CC1)NNC(=S)Nc1ccccc1,25.2,–
